This passage reports AC50 and outcome results from PubChem BioAssay (EPA / NIEHS).

Inconclusive results are not listed. Active and inactive are the calls of the source. The calls were made as follows, unless noted: active = hit-call score of the fitted dose curve at least 0.9, where 1 is the maximum; inconclusive = response in the unintended direction; inactive = score below 0.9.

Assay [1] has as its target Cellular tumor antigen p53 (Homo sapiens) (UniProt P04637). Put plainly: TOX21_p53_BLA_p2_ratio: Tox21 HCT-116 p53 Agonism Beta-lactamase Assay, Ratio, Phase 2 (AID 2283592). The procedure, abridged:
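HCT116 cells carrying a p53-responsive beta-lactamase reporter were plated, incubated 5 h at 37C, then dosed with compounds in DMSO (217-fold dilution) for 16 h. CCF4-AM substrate was added for 2 h at room temperature; the 460/530 nm emission ratio gave gain-of-signal activity relative to DMSO.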

A short description of assay [2]: TOX21_p53_BLA_p3_viability: Viability Assessment in the Tox21 HCT-116 p53 Agonism Beta-lactamase Assay, Phase 3 (AID 2283593).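 Also: cells exposed to compound for 16 h before reading.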 The method, boiled down: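 HCT116 cells, 4000/well, dosed 5 h after plating by pin transfer (217-fold dilution from DMSO stock) and incubated 16 h at 37C, 5% CO2. Viability read as ATP luminescence with CellTiter-Glo after 30 min at room temperature.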

The target of assay [3] is Cellular tumor antigen p53 (Homo sapiens) (UniProt P04637). Put plainly: TOX21_p53_BLA_p3_ratio: Tox21 HCT-116 p53 Agonism Beta-lactamase Assay, Ratio, Phase 3 (AID 2283596). The method, boiled down:
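HCT116 p53-bla cells (4000/well) given compound in DMSO (217-fold dilution) after 5 h, incubated 16 h at 37C. CCF4-AM substrate 2 h at room temperature; 460/530 nm emission ratio, gain fitted against DMSO.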

A short description of assay [4]: TOX21_p53_BLA_p4_viability: Viability Assessment in the Tox21 HCT-116 p53 Agonism Beta-lactamase Assay, Phase 4 (AID 2283597).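 Also: hits lower the luminescence signal meaning cytotoxicity.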 The procedure, abridged:
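HCT116 p53-bla cells (4000/well) rested 5 h at 37C, then received compounds in DMSO (217-fold dilution) for 16 h at 37C, 5% CO2. CellTiter-Glo was added after the CCF4-AM read, and luminescence was read after 30 min at room temperature.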

The target in assay [5] is Cellular tumor antigen p53 (Homo sapiens) (UniProt P04637). The assay is described as follows: TOX21_p53_BLA_p5_ratio: Tox21 HCT-116 p53 Agonism Beta-lactamase Assay, Ratio, Phase 5 (AID 2283599). The method, boiled down: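 HCT-116 p53-bla cells (4000/well) plated 5 h, dosed with compound (217-fold DMSO dilution) for 16 h at 37 C; CCF4-AM substrate 2 h at room temperature. Activity is the 460/530 nm emission ratio (405 nm excitation), fitted in gain-of-signal direction versus DMSO.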

Assay [6] is described as follows: TOX21_p53_BLA_p5_viability: Viability Assessment in the Tox21 HCT-116 p53 Agonism Beta-lactamase Assay, Phase 5 (AID 2283600). The procedure, abridged:
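Cells were plated at 4000/well, rested 5 h at 37C, then given compounds in DMSO (217-fold dilution) for 16 h at 37C, 5% CO2. Following the CCF4-AM beta-lactamase read, CellTiter-Glo was added and luminescence was read after 30 min at room temperature.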

The target of assay [7] is Cellular tumor antigen p53 (Homo sapiens) (UniProt P04637). The assay is described as follows: TOX21_p53_BLA_p4_ratio: Tox21 HCT-116 p53 Agonism Beta-lactamase Assay, Ratio, Phase 4 (AID 2283601). The procedure, abridged:
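HCT-116 p53 beta-lactamase reporter cells (4000/well) preincubated 5 h, then compound (217-fold dilution of DMSO stock) for 16 h at 37C. CCF4-AM substrate added 2 h at room temperature; 460/530 nm emission ratio fitted upward versus DMSO.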

In assay [8] the target is PGR (gene 5241) (UniProt P06401). Put plainly: TOX21_PR_BLA_Followup_Agonist_ratio: Tox21 HEK293 Progesterone Receptor (PR) Agonism Beta-lactamase Follow-Up Assay, Ratio (AID 2283933). The procedure, abridged: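 Agonist-mode follow-up in HEK293T cells carrying a UAS-driven beta-lactamase reporter, grown in 2% charcoal-stripped serum. Compounds act for 16 hr; activity is the ch2/ch1 cleavage ratio, with same-well CellTiter-Glo viability run in parallel.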

For assay [9] the target is unchanged. The assay is described as follows: TOX21_PR_BLA_Followup_Antagonist_ratio: Tox21 HEK293 Progesterone Receptor (PR) Antagonism Beta-lactamase Follow-Up Assay, Ratio (AID 2283934).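 Also: PR-UAS-bla HEK293T cells stimulated with 1 nM R5020 agonist for 16 hr.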 The method, boiled down:
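Antagonist mode used 1 nM R5020 (final) as agonist on a beta-lactamase reporter line in HEK293T cells. Activity was taken from the substrate cleavage ratio after 16 hr exposure.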

For assay [10] the target is unchanged. The assay is described as follows: TOX21_PR_LUC_Followup_Agonist: Tox21 HEK293 Progesterone Receptor (PR) Agonism Luciferase Follow-Up Assay (AID 2283937; active = hit-call score of the fitted dose curve at least 0.9, where 1 is the maximum; inactive = score below 0.9). The procedure, abridged:
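Agonist mode: reporter cells carrying PR-A and luciferase are treated 16 h with test compounds at 37C. Luciferase induction is measured by luminescence and fitted upward against DMSO.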

A short description of assay [11]: TOX21_PR_LUC_Followup_Agonist_viability: Viability Assessment in the Tox21 HEK293 Progesterone Receptor (PR) Agonism Luciferase Follow-Up Assay (AID 2283941).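 Also: loss of signal means cytotoxicity so actives lower viability.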 The method, boiled down:
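Luminescent ATP quantitation (CellTiter-Glo) serves as the read-out; a drop flags cytotoxic compounds. Cells are HEK293-PR-A-luc grown in 10% charcoal-stripped FBS, plated 3,000/well, and exposed to compound for 16 h.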

Assay [12] has as its target Thyroid hormone receptor alpha (Rattus norvegicus) + Thyroid hormone receptor beta (Rattus norvegicus) (UniProt P18113+P63059). Put plainly: TOX21_TR_LUC_GH3_Antagonist_Followup: Tox21 GH3 Thyroid Hormone Receptor Antagonism Luciferase Follow-Up Assay (AID 2283942). The method, boiled down: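 Antagonist mode: GH3 cells seeded 1,500/well, compounds at 15 concentrations (92 uM to 5nM final) plus T3 at 1.0 nM final, 24 h at 37C. Luciferase read with ONE-Glo after 30 min at room temperature.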

Assay [13] has as its target THRB (gene 7068) (UniProt P10828). The assay is described as follows: TOX21_TRB_BLA_Antagonist_Followup_ratio: Tox21 Thyroid Hormone Receptor beta Antagonism Beta-lactamase (BLA) Follow-Up Assay, Ratio (AID 2283958). The procedure, abridged: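 In this antagonist-mode follow-up, a stably integrated GAL4-TRβ LBD fusion drives a UAS-beta-lactamase reporter in HEK293T cells. Loss of ratio signal relative to DMSO after 18 h treatment indicates activity; parallel CellTiter-Glo flags cytotoxicity.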

A short description of assay [14]: TOX21_TRB_BLA_Antagonist_Followup_viability: Viability Assessment in the Tox21 Thyroid Hormone Receptor beta Antagonism Beta-lactamase (BLA) Follow-Up Assay (AID 2283961). The procedure, abridged:
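HEK293T cells stably expressing GAL4-DBD/human TRβ-LBD with UAS-bla reporter, 3,000 cells/well in phenol red-free DMEM, 2% charcoal-stripped FBS. Compounds at 11 concentrations in triplicate, 18 h at 37C/5% CO2; viability by CellTiter-Glo luminescence after 30 min at room temperature.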

The target of assay [15] is THRB (gene 7068) (UniProt P10828). The assay is described as follows: TOX21_TRB_COA_Antagonist_Followup_ratio: Tox21 Thyroid Hormone Receptor beta Antagonism through Coactivator Recruitment Follow-Up Assay, Ratio (AID 2283967). The procedure, abridged:
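Cell-free TR-FRET: GST-TRb LBD (5.0 nM) with fluorescein-SRC-2 peptide (200 nM) and Tb anti-GST antibody (2 nM), 0.10% BSA. 520:495 nm emission ratio normalized to DMSO (0%) and T3 (100%).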

The target of assay [16] is Retinoic acid receptor RXR-alpha (Homo sapiens) (UniProt P19793). The assay is described as follows: TOX21_TR_RXR_BLA_Antagonist_Followup_ratio: Tox21 Thyroid Hormone Receptor beta Retinoid X Receptor alpha (RXRa) Antagonism Beta-lactamase (BLA) Follow-Up Assay, Ratio (AID 2283972). The method, boiled down:
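RXRa-UAS-bla HEK293T cells in phenol red-free DMEM with 2% charcoal-stripped FBS; compounds at 11 concentrations in triplicate, 16 h at 37C. LiveBLAzer FRET-B/CCF4-AM substrate 2 h at room temperature; read as 460:530 nm ratio versus DMSO.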

Sequence of Cellular tumor antigen p53 (Homo sapiens) (P04637 whole entry, looked up): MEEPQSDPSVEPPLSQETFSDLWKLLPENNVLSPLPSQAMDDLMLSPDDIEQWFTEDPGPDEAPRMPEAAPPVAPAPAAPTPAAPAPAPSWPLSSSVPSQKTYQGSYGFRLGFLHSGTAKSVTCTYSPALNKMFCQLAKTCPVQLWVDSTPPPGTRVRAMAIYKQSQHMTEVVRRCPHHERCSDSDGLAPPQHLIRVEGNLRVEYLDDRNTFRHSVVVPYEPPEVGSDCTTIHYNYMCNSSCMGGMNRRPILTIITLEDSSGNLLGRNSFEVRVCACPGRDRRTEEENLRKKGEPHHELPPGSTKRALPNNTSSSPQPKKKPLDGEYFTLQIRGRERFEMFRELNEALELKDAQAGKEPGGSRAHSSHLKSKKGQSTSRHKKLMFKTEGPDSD
Sequence of PGR (gene 5241) (P06401 whole entry, looked up): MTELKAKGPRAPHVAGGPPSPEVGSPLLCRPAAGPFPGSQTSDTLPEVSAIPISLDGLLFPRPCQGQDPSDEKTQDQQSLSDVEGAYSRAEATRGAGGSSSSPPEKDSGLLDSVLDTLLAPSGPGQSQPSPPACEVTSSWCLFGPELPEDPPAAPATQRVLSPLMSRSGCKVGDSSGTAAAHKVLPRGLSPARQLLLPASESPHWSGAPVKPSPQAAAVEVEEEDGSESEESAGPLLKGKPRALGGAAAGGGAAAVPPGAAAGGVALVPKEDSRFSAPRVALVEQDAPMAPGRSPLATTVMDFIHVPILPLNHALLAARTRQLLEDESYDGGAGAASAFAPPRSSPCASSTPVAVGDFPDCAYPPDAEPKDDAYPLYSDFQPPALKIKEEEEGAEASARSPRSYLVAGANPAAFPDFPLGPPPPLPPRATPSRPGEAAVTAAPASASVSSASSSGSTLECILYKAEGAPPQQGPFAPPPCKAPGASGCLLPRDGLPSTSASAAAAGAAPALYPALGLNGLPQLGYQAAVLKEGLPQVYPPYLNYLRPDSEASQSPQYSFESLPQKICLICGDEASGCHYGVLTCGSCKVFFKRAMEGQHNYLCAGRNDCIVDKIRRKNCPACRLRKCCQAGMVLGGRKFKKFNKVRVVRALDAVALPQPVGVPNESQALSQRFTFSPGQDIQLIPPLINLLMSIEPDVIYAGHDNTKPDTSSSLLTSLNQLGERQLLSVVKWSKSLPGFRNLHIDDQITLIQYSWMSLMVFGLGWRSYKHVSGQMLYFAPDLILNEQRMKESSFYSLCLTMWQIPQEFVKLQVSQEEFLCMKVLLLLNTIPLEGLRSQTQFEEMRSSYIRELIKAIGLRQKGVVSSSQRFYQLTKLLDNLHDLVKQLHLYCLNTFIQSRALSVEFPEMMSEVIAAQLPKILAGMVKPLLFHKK
Sequence of THRB (gene 7068) (P10828 whole entry, looked up, the tested form may be a part): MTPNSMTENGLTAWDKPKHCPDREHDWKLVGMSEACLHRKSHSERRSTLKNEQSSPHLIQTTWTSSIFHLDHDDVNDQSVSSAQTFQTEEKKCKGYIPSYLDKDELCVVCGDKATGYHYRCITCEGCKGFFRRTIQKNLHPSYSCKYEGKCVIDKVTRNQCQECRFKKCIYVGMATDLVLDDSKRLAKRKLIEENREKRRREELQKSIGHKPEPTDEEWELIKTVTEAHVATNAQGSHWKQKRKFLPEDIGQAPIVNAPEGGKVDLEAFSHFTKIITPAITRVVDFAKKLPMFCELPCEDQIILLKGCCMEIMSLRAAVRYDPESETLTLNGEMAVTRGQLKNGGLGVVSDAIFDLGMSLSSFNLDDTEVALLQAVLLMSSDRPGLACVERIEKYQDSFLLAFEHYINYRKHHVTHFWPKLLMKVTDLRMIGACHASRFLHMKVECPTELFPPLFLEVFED
Sequence of Retinoic acid receptor RXR-alpha (Homo sapiens) (P19793 whole entry, looked up): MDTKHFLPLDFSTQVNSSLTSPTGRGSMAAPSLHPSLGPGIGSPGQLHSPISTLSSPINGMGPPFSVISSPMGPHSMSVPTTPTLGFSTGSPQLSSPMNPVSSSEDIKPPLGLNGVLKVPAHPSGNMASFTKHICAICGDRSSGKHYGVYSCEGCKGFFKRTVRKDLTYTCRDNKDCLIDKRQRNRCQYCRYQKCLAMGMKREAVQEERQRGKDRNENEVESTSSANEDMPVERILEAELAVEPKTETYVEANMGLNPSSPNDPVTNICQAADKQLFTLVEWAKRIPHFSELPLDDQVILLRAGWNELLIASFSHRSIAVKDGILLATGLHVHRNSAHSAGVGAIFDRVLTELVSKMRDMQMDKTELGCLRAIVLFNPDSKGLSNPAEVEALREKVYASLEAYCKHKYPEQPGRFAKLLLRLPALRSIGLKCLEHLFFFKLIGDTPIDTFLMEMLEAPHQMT

Turning to `CC[C@]1(O)CC[C@H]2[C@@H]3CCC4=CCCC[C@@H]4[C@H]3CC[C@@]21C`, the AC50 in [1] was 3.73 µM (active); in [3], 3.62 µM (active); in [5], 7.06 µM (active); in [7], 7.04 µM (active); with PGR (gene 5241) [8], 0.686 µM (active); in the assay with PGR (gene 5241) [10], 0.0421 µM (active). Further, the figures for the AC50 (in the assay with THRB (gene 7068) [13]; in [16]) were 11.6 µM (active) and 14.3 µM (active), respectively. Further, the result (in assay [2]; in [4]; in [6]; in the assay with PGR (gene 5241) [9]; in [11]; in assay [12]) was inactive. Moreover, the result (in [14]; in the assay with THRB (gene 7068) [15]) was inactive.

As usually defined, the AC50 is the concentration giving half of the maximal activity seen.
